# Screens (PubChem)
# The list is not random: actives were taken first. Their share in the collection is about 13%.
# FMDV inh – High Throughput Screening for Foot and Mouth Disease Virus Antivirals; FMDV antiviral cell-based qHTS; Potency, µM (titrated, usually from 57.9 µM), most hits filed as inhibitors; actives 1.2% (n = 410,000); calls by dose curve; tested in HEK293T cells; note: read-out not given here; nearly all actives have a fitted effect of over 45% in size
# Shiga inhibitor – A qHTS for Small Molecule Inhibitors of Shiga Toxin; Vero cells, Shiga toxin protein synthesis inhibition reporter; inhibition, % at 38.7 µM; actives 9.2% (n = 290,000); in the data active = inhibition mostly above about 28%, no sharp cut-off; inactive = mostly below about 43%
# Marburg entry inh – qHTS for inhibitors of binding or entry into cells for Marburg Virus | Marburg virus pseudotyped entry inhibition, cell reporter | Potency, µM (series often up to 37.8 µM), most hits filed as inhibitors | actives 1.8% (n = 300,000) | AID 540276, 2011; calls by dose curve; tested in HEK293 cells
# Lassa entry inh – qHTS for Inhibitors of binding or entry into cells for Lassa Virus; Potency, µM (series often up to 37.9 µM), usual class: inhibitors; actives 1.2% (n = 300,000); Lassa virus pseudotype entry inhibition, cell reporter; calls by dose curve; tested in HEK293 cells; note: nearly all actives have a fitted effect of over 50% in size
# CHX counter – Cycloheximide Counterscreen for Small Molecule Inhibitors of Shiga Toxin. cell reporter, cycloheximide protein synthesis inhibition counterscreen. max response, %. actives 12% (n = 300,000). AID 2314, 2010; in the data active = max response mostly above about 13%, no sharp cut-off; inactive = mostly below about 14%; note: read at 38.3 µM for the half of the compounds with a filed dose
# HCV inh – qHTS Assay for Inhibitors of Hepatitis C Virus (HCV). Huh7.5.1 HCVcc-Cre infection, luciferase reporter, 44 h. Potency, µM (top dose mostly 41.8 µM), most hits filed as inhibitors. actives 3.4% (n = 340,000); active = well fitted inhibition curve with a large enough effect; inconclusive = small, poorly fitted or top-dose-only effect, or another doubt; inactive = no such curve, though single readings can be large or run the other way
#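 After 44 h co-culture of compound, cells and HCVcc-Cre (~0.5 moi), substrate is added for 15 min at room temperature and luciferase measured over 15 sec. Cells were seeded at 1,000/well and pre-cultured 4 h.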
# Hits are given with their value; n = inactive; u = inconclusive; x = not tested or not shown; + = active, no number.
SMILES,FMDV inh,Shiga inhibitor,Marburg entry inh,Lassa entry inh,CHX counter,HCV inh
COc1cc(S(=O)(=O)N2CCOCC2)ccc1NC(=O)c1cc2c(s1)CCC2,n,n,u,n,n,u
COC(=O)c1ccc(Cl)c(S(=O)(=O)N2CCCC2)c1,n,n,n,u,n,n
O=C(O)c1cccc(Oc2cccc(Cl)n2)c1,n,n,u,n,n,n
COC(=O)CCCCCc1ccc(C(C)=O)s1,n,n,n,n,12,n
COc1ccc(-c2csc(NC(=O)C3CC(=O)N(Cc4ccccc4)C3)n2)cc1OC (stereo not drawn),32µM,n,u,n,n,u
CCCN1CCN(C(=O)c2cc3c(s2)-c2ccccc2OC3)CC1,n,31.5,x,x,26.1,n
Cc1ccc(CNC(=O)c2nc(S(=O)(=O)Cc3ccc(C)cc3)ncc2Cl)cc1,n,x,u,u,x,x
CC(C)(C)C(=O)OC/C(N)=N/OC(=O)c1ccccc1,n,n,u,n,40,n
CCOc1ccccc1C(=O)N[C@H](C(=O)OCc1cc([N+](=O)[O-])cc2c1OCOC2)C(C)C,n,n,11µM,u,n,20µM
COc1ccccc1Cn1c(/C=C/c2ccccc2)nc2ccccc21,n,87,u,u,74,10µM
COc1ccc(C2=Nn3c([n+](C)c4ccccc43)SC2)cc1,u,n,x,x,n,2.24µM
Cc1nc2cnc(N3CCN(C)CC3)nc2n(Cc2cccs2)c1=O,n,x,x,x,x,x
CCOC(=O)C(=CNc1nc(-c2ccc3ccccc3c2)cs1)C(=O)OCC,n,38.0,u,u,26.8,u
Cc1cc2nc(-c3ccc(SCC(=O)Nc4nccs4)nc3)[nH]c2cc1C,n,n,n,u,39.0,n
Cc1ccnc(Nc2ccc(CCO)cc2)n1,n,x,x,x,x,x
COc1ccc(-c2ccc3c(c2)c(Sc2ccccc2)c(-c2cc(OC)cc(OC)c2)n3C)cc1,n,x,x,x,x,x
CC(N)C12CC3CC(CC(C3)C1)C2 (stereo not drawn),n,n,n,u,n,n
O=C(c1cc2c(s1)-c1ccccc1OC2)N1CCN(c2ccccc2F)CC1,n,x,u,x,x,x
COc1cccc2c(=O)c(C/C=C(/C)Cl)c(C)[nH]c12,n,n,n,n,n,n
C=CCNC(=S)N(CC)c1cccc2ccccc12,n,n,u,n,n,n
COc1ccc(N=C2CCS(=O)(=O)c3sccc32)cc1,n,n,u,u,41,n
O=C(NCc1ccccc1)C1CCCN(S(=O)(=O)c2ccc(F)cc2)C1 (stereo not drawn),n,n,u,u,n,n
CCc1ccc(OCC(=O)N/N=C\c2ccco2)c([N+](=O)[O-])c1,n,+,n,n,16,n
CCOC(=O)N/N=C/C(Cl)=C/c1ccccc1,n,54,n,n,38,n
COC(=O)c1ccc(NC(=O)CCN2CCCCC2)cc1,n,n,n,n,n,n
SMILES,FMDV inh,Shiga inhibitor,Marburg entry inh,Lassa entry inh,CHX counter,HCV inh
CC(C)c1ccc(/C=C2\SC(=S)N(CCC(=O)N3CCCCC3CCO)C2=O)cc1 (stereo not drawn),11.2µM,n,x,x,n,n
O=C(COC(=O)Cn1[nH]c(=O)c2ccccc2c1=O)Nc1ccc2c(c1)OCO2,n,n,n,n,n,n
CSc1cc(-c2ccncc2)nc(-c2ccc(Cl)cc2)c1,n,n,4.47µM,n,n,u
O=C(Nc1ccccc1-c1nc2ccccc2s1)c1cc(Cl)cc(Cl)c1,n,x,x,n,x,x
CCc1nnc(NS(=O)(=O)c2ccc(NC(=S)NC(=O)/C=C/c3ccc(F)cc3)cc2)s1,u,n,n,n,n,n
CCOc1cc(C(=O)NCc2ccco2)cc(OCC)c1OCC,n,n,x,x,n,u
Cc1cccc(NC(=O)C2CCN(c3nccc(C)n3)CC2)c1,n,n,n,n,n,u
Cc1ccc(OCC(=O)Nc2c(C)nn(-c3ccccc3)c2C)c(Br)c1,40µM,x,n,n,x,u
COc1ccc(-c2cc(C(=O)N3CCN(c4ccccc4OC)CC3)no2)cc1OC,n,n,u,n,n,n
O=S1(=O)c2ccc(Br)cc2N2CCC[C@H]2CN1Cc1ccccc1,n,x,x,x,x,u
COC(=O)c1ccc(OC(=O)c2cccnc2)cc1,n,n,n,n,n,n
CCCc1ccc2oc(C(=O)N(Cc3ccncc3)CC3CCCO3)c(C)c2c1 (stereo not drawn),n,n,u,6.3µM,12,u
COCCNC(=O)CSc1nc(-c2ccccc2)cs1,n,45,n,n,25,n
CCOC(=O)c1ccc(N2Cc3ccccc3C2=NC(=O)c2cccs2)cc1,n,n,u,10µM,n,n
Cc1c(C(=O)N2CCCCC2)sc2ncnc(NCCc3ccccn3)c12,n,x,x,x,x,x
CC(=O)c1ccc(NC(=O)c2ccc(N3CCCC3=O)cc2)cc1,n,x,n,n,x,u
O=C(c1ccc(Cl)nc1)N1CCc2ccccc2C1,n,n,n,n,n,n
S=C(Nc1ccc(Cl)cc1)Nc1cccc2cnccc12,n,n,u,u,n,u
Cn1cccc1C(=O)NCCc1ccccc1,u,51.3,u,u,23.5,n
COc1ccc(-n2ncc3c(N4CCCCC4)ncnc32)cc1,10µM,n,x,x,n,u
COc1ccc(/C=N/N=C2/CC(C)(C)Cc3n[nH]c(=O)cc32)cc1,n,36,n,n,n,n
CCCC(=O)Nc1ccc(Nc2ccccc2)cc1,n,35,u,n,23,n
Cc1ccc(NC(=O)COC(=O)CCC(=O)c2cccs2)c(Br)c1,n,x,x,x,x,n
CCn1nccc1C(=O)Nc1ccc(C(=O)OC(C)C)cc1,n,x,x,x,24,u
COc1ccccc1S(=O)(=O)N(C)C[C@@H]1Oc2ncc(-c3ccc(C)cc3)cc2C(=O)N([C@H](C)CO)C[C@@H]1C,n,x,x,x,x,x
SMILES,FMDV inh,Shiga inhibitor,Marburg entry inh,Lassa entry inh,CHX counter,HCV inh
O=[N+]([O-])c1cc(C(F)(F)F)ccc1N1CCN(S(=O)(=O)c2ccc3ccccc3c2)CC1,u,n,11µM,n,n,6.3µM
COc1cc(CNC(=O)c2cnccn2)cc(OC)c1,n,x,x,x,x,n
Cn1c(=O)c2[nH]c(COc3ccc(C(C)(C)C)cc3)nc2n(C)c1=O,20µM,n,x,x,n,11µM
CC(C)(C)c1cc(Br)c(O)c(N=Nc2ccc(S(=O)(=O)N3CCOCC3)cc2)c1,n,n,n,n,n,n
O=C(Cn1nc(-c2ccccc2)c2ccccc2c1=O)Nc1ccccn1,n,n,u,u,45.9,n
O=CN1CCc2scc[n+]2-c2ccccc21,n,n,n,n,n,n
CCOC(=O)C1=C(c2ccccc2)NC(SCC(=O)Nc2ccccc2C)=C(C#N)[C@@H]1c1ccco1,x,x,23µM,x,x,x
N#Cc1ccc(C(=O)Nc2cc(-c3ccc(F)cc3)nn2-c2ccccc2)cc1,n,x,x,x,x,u
CCOc1ccc(-c2nc3scc(-c4cccs4)c3c(=O)[nH]2)cc1,n,n,n,n,n,u
Cc1cccc(NC(=O)c2c(O)c3ccccc3[nH]c2=O)c1,n,38,x,x,33,n
CC(=O)Nc1ccc(NC(=O)CCCCCN2C(=O)c3ccccc3C2=O)cc1,n,n,n,n,n,n
